Screens (PubChem BioAssay)
miR-21 reporter = qHTS Assay for Modulators of miRNAs and/orActivators of miR-21; Potency, µM (highest dose often 38.3 µM), hits mostly activators; HeLa miR-21 FLuc reporter, luciferase, 48 h; 340,000 tested, under 10 active;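 note: miR-21 action dims this reporter so a rising signal means less miR-21 action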
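Using DMEM plus 10% FBS, HeLa miR-21-FLuc cells are incubated with test compounds (final up to about 40uM) for 48 hours; firefly luciferase signal is then imaged following reagent-mediated lysis.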
TDP1 block = qHTS Assay for Inhibitors of Tyrosyl-DNA Phosphodiesterase (TDP1); recombinant TDP1, AlphaScreen DNA substrate cleavage; Potency, µM (highest dose often 130 µM), usual class: inhibitors; actives 0.28% (n = 350,000); AID 485290, 2010; note: nearly all actives have a fitted effect of over 40% in size
Target sequence (Q9NUW8 whole entry, looked up): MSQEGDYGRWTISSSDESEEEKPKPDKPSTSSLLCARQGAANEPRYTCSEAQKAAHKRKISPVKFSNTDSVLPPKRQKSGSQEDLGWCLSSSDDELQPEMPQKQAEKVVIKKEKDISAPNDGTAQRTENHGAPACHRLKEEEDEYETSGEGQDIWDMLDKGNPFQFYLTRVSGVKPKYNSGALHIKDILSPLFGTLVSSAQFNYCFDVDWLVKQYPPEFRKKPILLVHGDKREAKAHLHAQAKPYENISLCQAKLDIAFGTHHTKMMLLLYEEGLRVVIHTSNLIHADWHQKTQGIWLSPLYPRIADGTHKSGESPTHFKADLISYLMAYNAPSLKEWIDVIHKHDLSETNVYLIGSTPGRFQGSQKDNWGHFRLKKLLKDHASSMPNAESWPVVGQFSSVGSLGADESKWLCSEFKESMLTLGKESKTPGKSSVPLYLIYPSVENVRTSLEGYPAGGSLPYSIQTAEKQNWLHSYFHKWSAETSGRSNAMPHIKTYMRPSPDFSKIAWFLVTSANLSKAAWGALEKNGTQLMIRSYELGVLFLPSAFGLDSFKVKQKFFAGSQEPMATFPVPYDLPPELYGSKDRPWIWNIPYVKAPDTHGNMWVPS
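AlphaScreen read-out: signal falls as enzyme removes the 3' tyrosine-FITC from a 5'-biotinylated DNA oligo (15 nM, 5 min, RT). Enzyme was E. coli-made recombinant Tdp1 at 1 nM, exposed to compound for 15 min beforehand; beads 10 ug/ml, 10 min.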
uPA generation = qHTS for Inhibitors of Cell Surface uPA Generation; cell surface uPA generation assay, qHTS; Potency, µM (titrated, usually from 38.3 µM), hits mostly inhibitors; actives 0.31% (n = 330,000); AID 540303, 2011; active = well fitted inhibition curve with a large enough effect; inconclusive = small, poorly fitted or top-dose-only effect; inactive = no such curve, though single readings can be large or run the other way; tested in mouse RAW 264.7 cells; note: nearly all actives have a fitted effect of over 55% in size
TDP1 cell CPT = qHTS for Inhibitors of human tyrosyl-DNA phosphodiesterase 1 (TDP1): qHTS in cells in presence of CPT. chicken DT40 Tdp1-/-;hTDP1 cells + 20 nM CPT, ATP luminescence, 48 h. Potency, µM (top dose mostly 46.2 µM), actives largely listed as inhibitors. actives 12% (n = 420,000); note: nearly all actives have a fitted effect of over 55% in size
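Cell growth measured by CellTiter-Glo luminescence after a minimum 48 h, 37 C compound exposure with 20 nM CPT in Tdp1-knockout DT40 cells stably expressing hTDP1, seeded 400/well; qHTS titration format.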
DT40 TDP1 no CPT = qHTS for Inhibitors of human tyrosyl-DNA phosphodiesterase 1 (TDP1): qHTS in cells in absence of CPT; Potency, µM (series often up to 46.2 µM), actives largely listed as inhibitors; DT40 Tdp1-/- hTDP1 cells, no CPT, ATP luminescence, 48 h; AID 686978, 2013; actives 15% (n = 420,000); note: nearly all actives have a fitted effect of over 55% in size
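Chicken DT40 Tdp1-/- cells stably complemented with human TDP1 were seeded at 400 cells/well with DMSO in place of 20 nM camptothecin. After compound pinning, cells grew at least 48 hr at 37 °C; viability read by CellTiter-Glo luminescence.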
Numbers stand for hits; . = inactive; ? = inconclusive; / = no result given. Sampled rows, rich in hits. Any-hit rate of the full collection: about 16%. Unless noted, calls come from the whole dose curve; as a rule, active = well fitted curve in the direction sought with a large enough effect; inconclusive = small, poorly fitted or top-dose-only effect, or another doubt; inactive = no such curve, though single readings can be large; an effect the other way counts as inactive or inconclusive.

SMILES	miR-21 reporter	TDP1 block	uPA generation	TDP1 cell CPT	DT40 TDP1 no CPT
COc1cc(OC)cc(-c2c(C#Cc3ccsc3)c3cc(-c4cc(OC)c(OC)c(OC)c4)ccc3n2C)c1	/	.	.	.	.
CCOC(=O)c1cccc(NS(=O)(=O)c2ccc(-c3cnc(C4CC4)o3)cc2)c1	.	.	/	2.31µM	2.59µM
Cc1ccc([C@H]2N[C@]3(CCCN(Cc4ccco4)C3=O)[C@H]3C(=O)N(Cc4ccccc4)C(=O)[C@@H]23)cc1	/	/	/	.	?
C=Cc1nc(Nc2cc(F)cc(F)c2)nc(NC2CCCC2)n1	/	.	/	/	/
C/C(=C\c1ccco1)C1C(C#N)=C(N)Oc2n[nH]c(-c3ccc(C)cc3)c21 (stereo unspecified)	.	.	.	16.4µM	?
OC(CN1CCN(c2cccc(C(F)(F)F)c2)CC1)c1c[nH]c2ccccc12 (stereo unspecified)	.	.	.	?	23µM
Cc1ccc(-c2nnc3ccccc3c2C(=O)Nc2cccc(Cl)c2)cc1	.	.	/	.	.
C=CCNc1nc(NCc2ccc(N(C)C)cc2)c2sc(-c3ccccc3)cc2n1	/	/	/	6.5µM	5.8µM
Cc1oc(S(=O)(=O)N2CCCCC2)cc1NC(=O)Nc1ccc(Cl)cc1	.	.	.	16.4µM	16.4µM
COc1cc(NC(=O)COc2cc(C)cc3oc(=O)c(C)c(C)c23)cc(OC)c1OC	.	.	.	.	.
Cc1cc(Cl)c2oc(C(=O)N(C)C3CCOC3)c(C)c2c1 (stereo unspecified)	.	.	.	?	?
O=C(c1ccc(F)cc1)N1CCC(C(=O)N2CCCc3ccccc32)CC1	/	/	/	.	?
COc1ccc(OC)c(-c2cc(C(=O)Nc3c(C)nn(Cc4ccccc4C)c3C)no2)c1	.	.	/	10µM	10µM
CC(Sc1nnc(NCc2ccccc2)s1)C(=O)Nc1ccc2c(c1)C(=O)c1ccccc1C2=O (stereo unspecified)	.	.	.	?	18.4µM
CN(C)CCN(Cc1ccco1)C(=O)c1cc2c(s1)-c1ccccc1OC2	?	.	/	16.4µM	16.4µM
CN(C)S(=O)(=O)c1ccc(S(=O)(=O)N2CCCC(C(=O)NC3CCCC3)C2)cc1 (stereo unspecified)	.	.	.	?	2.9µM
COc1nn(CC(=O)N2N=C(C)CC2(O)C(F)(F)F)cc1[N+](=O)[O-] (stereo unspecified)	.	.	.	.	.
CCCC(=O)NC(c1ccc(N(C)C)cc1)c1c(O)ccc2ccccc12 (stereo unspecified)	.	.	.	.	.
Cc1ccc(S(=O)(=O)N2CCN(c3ccnc4cc(Cl)ccc34)CC2)cc1	.	.	.	23.1µM	23.1µM
CNC(=S)N/N=C/c1c(C)nn(-c2ccc(F)cc2)c1Cl	.	.	.	?	14.6µM
O=[N+]([O-])c1c(C(Cl)Cl)nn(-c2ccc(Cl)cc2)c1N1CCCCC1	.	.	.	?	16µM
COc1ccccc1CC(=O)N1CCN(c2ccccc2F)CC1	.	/	.	.	?
COc1ccc2cc(C(=O)N/N=C/c3sc4ccccc4c3O)ccc2c1	.	.	.	10.3µM	7.31µM
O=C(c1ccncc1)N1CCC2(CC1)CCN(C(c1ccccc1)c1ccccc1)CC2	/	/	/	.	?
COC(=O)c1c(NC(=O)c2cccc(S(=O)(=O)N3CCN(C)CC3)c2)sc(C)c1C	/	/	.	15µM	15µM
CSCCC(C(=O)Nc1c(C)cccc1C)N1CCN(C/C=C/c2ccccc2)CC1 (stereo unspecified)	/	/	/	?	13µM
C/C(=N\NC(=O)CSCc1ccc([N+](=O)[O-])cc1)c1ccccc1O	.	.	.	5.17µM	3.66µM
